Assay outcomes from PubChem.
Wnt bcat act: activates Wnt/beta-catenin signaling in a reporter cell assay; activator, plate reader; activation, % at 9.35 µM; 300,000 tested, 1.2% active; AID 743398; in the data active = activation above about 30%, passing the limit was not always enough; inconclusive = no clear call, values can overlap the other calls;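 note: 0% = neutral control wells and 100% = positive control wells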
MITF TRPM1 inh: inhibitors of MITF-driven TRPM1 promoter in melanoma cells; SK-MEL-5 TRPM1 promoter luciferase, 24 h; inhibition, % at 12.5 µM; 330,000 tested, 0.83% active; AID 488899;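 active = mean inhibition across replicates of 60% or more, whatever share of single replicates reaches that level; inconclusive = some that reach 60%, reason not given; inactive = mean inhibition across replicates below 60%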
EBV LMP1 NFkB: Epstein-Barr LMP1 NF-kappaB reporter inhibition. AID 504558. 350,000 tested, 0.69% active. inhibition, % at 12.5 µM. LMP1-induced NF-kappaB luciferase reporter cells, luminescence; in the data active = inhibition above about 41%; inconclusive = no clear call, values can overlap the other calls;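 note: 0% = neutral control wells and 100% = reference inhibitor control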
C2C12 statin: suppression of simvastatin myotoxicity; C2C12 myotubes + simvastatin, ATP luminescence, 48 h; scaled: DMSO 0, geranylgeraniol control 100; rescue of ATP level, % at 7.49 µM; 330,000 tested, 0.78% active; AID 602340;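 active = mean ATP rescue above about 67%, or every replicate alone reaching that limit, limit read from the data, passing the limit was not always enough; inconclusive = no clear call, values can overlap the other calls; inactive = mean under the limit and some replicate under it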;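 note: myotubes were challenged with 10 µM simvastatin during compound exposure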
MITF act: MITF TRPM1 promoter activation in melanoma cells. SK-MEL-5 TRPM1-promoter luciferase, 24 h; % of positive control, neutral wells = 0. activation, % at 12.5 µM. 300,000 tested, 0.75% active;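 active = mean activation of at least 80% with every replicate also reaching 80%; inconclusive = mean reaches 80% but some replicate falls short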;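 note: 0% = neutral control wells and 100% = parthenolide positive control wells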
esBAF inh: inhibitors of esBAF chromatin remodeling in mouse ES cells. 350,000 tested, 2% active. reporter increase, % at 12.5 µM. Bmi1-luciferase knock-in reporter, 24 h; 100% = twice the neutral-well signal; in the data active = activation above about 40%; inconclusive = no clear call, values can overlap the other calls;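 note: 0% = median of the plate's neutral control wells and 100% = double that signal; a rise in the Bmi1 reporter signal indicates esBAF inhibition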
* = called active by the depositor; ? = inconclusive; · = not tested or not shown. Rows were chosen to be rich in hits. Some 4% of all compounds tested hit in one or more screens of this group.

SMILES	Wnt bcat act	MITF TRPM1 inh	EBV LMP1 NFkB	C2C12 statin	MITF act	esBAF inh
Cc1cccc(NC(=S)N/N=C/C(C)c2ccccc2)c1C (configuration not stated)	33.8*	4.1	-1.1	·	-4.1	·
Cc1ccc(C(C)C)c(OCCCNCc2cccnc2)c1	-1.0	10.4	-0.2	·	-12.7	·
O=[N+]([O-])c1ccc(N/N=C/c2ccccc2O)cc1	6.4	-29.0	2.1	38.9	35.1	68.7*
O=C(Nc1cccnc1Cl)c1cc(-c2ccc(F)cc2)on1	-2.9	-45.1	1.2	6.0	43.3	4.6
CC1Cc2nc(SCC(=O)Nc3ccc4c(c3)OCCO4)n(C)c(=O)c2S1 (configuration not stated)	·	3.8	-8.3	-29.5	-5.5	8.8
CC(NC(=O)Nc1ccccc1O)(C(F)(F)F)C(F)(F)F	-1.4	9.1	-11.8	90.9*	·	-4.1
O=C(Nc1nc(-c2ccccc2)cs1)c1ccc(N2CCOCC2)c([N+](=O)[O-])c1	·	80.4*	26.4	·	-81.1	·
Cc1cc(C)c(NN=c2c(=O)c3ccccc3c2=O)c(C)c1	21.0	-114.5	-20.7	-13.4	116.0*	30.3
Clc1ccc(OCc2noc(-c3ccsc3)n2)c(Cl)c1	64.7*	-106.1	-41.5	-4.3	·	64.0*
Cc1ccc(S(=O)(=O)N(C)C[C@@H]2Oc3ccc(NC(=O)NC(C)C)cc3CC(=O)N([C@H](C)CO)C[C@@H]2C)cc1	·	·	·	-6.3	·	-3.0
c1ccc(-c2nc3ccccc3[nH]2)cc1	61.3*	-84.5	-23.7	4.2	86.1*	71.7*
CCOC(=O)CNC(=O)c1sc(NC(=O)c2ccccc2F)nc1C	17.3	-38.8	-27.1	-25.3	44.6	57.3*
O=C(Nc1ccc(F)cc1)C1CC(=O)n2cnnc2N1 (configuration not stated)	2.0	-2.3	-1.0	·	5.6	·
O=C(Cc1c(F)cccc1Cl)NCCc1c[nH]c2ccccc12	-1.6	-9.7	1.0	-3.1	10.0	3.6
CC1(C)CC(=O)C(N=Nc2ccc(Br)cc2)=C(O)C1	70.4*	·	·	·	·	·
O=C(Nc1cccc(O)c1)c1ccc(NC(=O)C2CCCO2)cc1 (configuration not stated)	18.0	-59.3	-0.4	-5.8	59.9	20.5
CCCCN=C1NN=C(c2ccc3c(c2)OCCO3)CS1	3.8	15.8	19.8	·	-14.3	·
COc1ccc(CCNC(=O)c2nnn(-c3ccccc3OC)c2N)cc1OC	0.7	-9.3	2.3	8.2	·	-2.4
CCOC(=O)CC(NC(=O)c1cc2cccc(OC)c2oc1=O)c1ccc(OC)cc1 (configuration not stated)	5.8	-54.6	-8.4	3.4	58.9	49.8*
COCc1nnc(NC(=O)c2ccc(S(=O)(=O)N3CCCc4ccccc43)cc2)o1	-4.4	-8.1	-11.2	·	9.8	·
O=C(CSCc1ccc(Cl)cc1)N/N=C/c1ccccc1	-6.7	0.6	-1.7	114.4*	2.4	0.3
CCSc1n[nH]c2nc3c(c(=O)n12)C1(CCCCC1)Cc1ccccc1-3	5.0	9.1	-7.2	-3.8	-7.9	-6.6
COc1cc(OC)cc(C(=O)N2c3ccc(F)cc3CCC2C)c1 (configuration not stated)	-3.2	0.2	1.0	90.1*	1.9	-2.8
Cc1ccc(Oc2c(C)nc(-c3ccccc3)[nH]c2=O)cc1	0.8	3.7	9.1	·	0.1	·
COc1ccc(Nc2nc3ccc(C)cn3c(=O)c2/C=N/O)cc1	-1.4	-18.9	4.6	109.2*	21.5	-0.1
SMILES	Wnt bcat act	MITF TRPM1 inh	EBV LMP1 NFkB	C2C12 statin	MITF act	esBAF inh
CC(=O)c1ccc(NC(=S)Nc2cccc3cnccc23)cc1	11.5	-8.1	-4.3	·	12.5	·
COc1ccc2c(c1)CCc1c(C(=O)N(C)c3ccccc3)noc1-2	?	-55.6	-23.1	-13.6	54.9	55.5*
O=C(Nc1ccc2c(c1)OCO2)c1cc(Cl)ccn1	-1.2	-56.8	-32.8	-2.2	57.1	44.3*
CCCNC(=O)Nc1ccc2c(c1)C(=O)N(C)C[C@@H](OC)[C@H](C)CN(C(=O)CC)[C@H](C)CO2	·	·	·	3.1	·	-8.6
COc1ccc2oc(=N)c(C(=O)Nc3ccccc3Cl)cc2c1	24.9	-64.9	-51.4	-40.8	·	56.4*
Cc1ccc(CN2CCN(/N=C/c3ccc(C(=O)O)cc3)CC2)cc1	·	18.6	-17.4	·	-12.5	·
CC(C)(CNC(=O)/C=C/c1ccc(F)cc1)CNC(=O)/C=C/c1ccc(F)cc1	·	-16.2	-20.4	·	14.2	·
O=C(Nc1cccc(Cl)c1)C1CCCN(S(=O)(=O)c2ccc(F)cc2)C1 (configuration not stated)	·	12.6	-8.5	125.2*	-11.8	2.1
CC(=O)NC(c1ccc2ccccc2c1)c1ccc2cccnc2c1O (configuration not stated)	-0.3	49.4	48.9*	-5.6	·	-44.9
O=C(CSc1nc2c(c(=O)n1-c1ccc(F)cc1)SCC2)N1CCCC1	·	12.1	-3.4	25.8	-8.7	-4.2
O=C(CNC(=O)c1cccc(Br)c1)N/N=C/c1cccs1	-2.8	-2.0	-6.4	2.0	·	-1.3
CCCCC(=O)NC(=S)Nc1cccc(C(=O)O)c1	-0.1	2.0	-4.2	2.5	-0.8	44.0*
COc1ccccc1-c1nnc(SCC(=O)N2CCCCC2)o1	2.3	-13.0	-7.4	·	19.8	·
CC1(C(=O)NS(=O)(=O)C2CC2)CCCN(C(=O)c2ccccc2)C1 (configuration not stated)	-24.1	·	·	8.3	·	-2.4
COc1cccc(C(=O)NC(=S)Nc2ccc(N(C)C)cc2)c1	16.7	-87.5	-18.0	-14.1	?	61.3*
CCN(CC)c1ccc(/C=N/NC(=O)c2c(Cl)cnn2C)c(O)c1	-8.0	16.5	51.8*	·	-16.0	·
CCCCn1cnc2c(SCCc3ccccc3)nc(N)nc21	-5.4	-10.8	-6.2	98.6*	12.9	·
O=C(NCc1ccccc1)C1=C[C@@H](c2ccccc2)C[C@@H](OCc2ccc(CO)cc2)O1	-0.4	4.0	1.0	5.6	-6.2	13.8
NS(=O)(=O)c1ccc(N=Nc2c[nH]c(=O)c(O)c2)cc1	9.0	3.0	3.9	-6.1	-5.7	-8.7
